Source: PubChem (National Center for Advancing Translational Sciences (NCATS))
In the library only some 2.5% were active in any assay of this set; here they are far more common.
L3MBTL1 inh: L3MBTL1 (human) inhibition; Q9Y468; AID 485360; 230,000 compounds, 0.66% hits; Potency, µM (doses to about 57.1 µM), for the others: at the top dose activity, negative = inhibition, hits mostly inhibitors; AlphaScreen L3MBTL1–H3K9me1 peptide binding; note: % is set by controls: 0 for no effect and ±100 for the full control effect; nearly all actives have a fitted effect of over 60% in size
Target sequence (Q9Y468 whole entry, looked up): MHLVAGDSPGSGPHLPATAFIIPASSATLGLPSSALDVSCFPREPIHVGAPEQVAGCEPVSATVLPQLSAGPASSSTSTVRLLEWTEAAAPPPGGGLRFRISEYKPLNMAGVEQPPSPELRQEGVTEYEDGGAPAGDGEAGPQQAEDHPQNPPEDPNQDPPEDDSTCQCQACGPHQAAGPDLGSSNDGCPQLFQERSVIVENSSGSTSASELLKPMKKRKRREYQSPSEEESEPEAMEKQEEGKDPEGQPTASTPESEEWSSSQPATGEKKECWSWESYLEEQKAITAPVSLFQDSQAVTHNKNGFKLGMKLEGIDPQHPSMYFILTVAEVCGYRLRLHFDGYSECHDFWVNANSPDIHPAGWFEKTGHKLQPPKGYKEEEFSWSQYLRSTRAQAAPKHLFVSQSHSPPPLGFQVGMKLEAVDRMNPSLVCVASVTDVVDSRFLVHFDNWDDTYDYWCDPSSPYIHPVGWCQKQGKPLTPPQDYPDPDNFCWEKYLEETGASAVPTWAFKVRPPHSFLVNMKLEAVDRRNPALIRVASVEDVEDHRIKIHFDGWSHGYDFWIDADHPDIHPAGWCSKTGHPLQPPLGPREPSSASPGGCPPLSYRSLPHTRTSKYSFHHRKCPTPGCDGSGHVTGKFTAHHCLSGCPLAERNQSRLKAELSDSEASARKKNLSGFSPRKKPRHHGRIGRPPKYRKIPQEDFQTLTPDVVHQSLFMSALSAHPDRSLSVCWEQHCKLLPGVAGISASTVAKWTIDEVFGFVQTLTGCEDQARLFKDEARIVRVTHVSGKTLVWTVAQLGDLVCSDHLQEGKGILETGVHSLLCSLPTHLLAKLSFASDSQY
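AlphaScreen assay: L3MBTL1 (50 nM final) was preincubated 30 min at room temperature with biotinylated H3(1-15)K9me1 peptide (75 nM final), then 30 min with library compounds; streptavidin donor and nickel chelate acceptor beads (10 ug/mL final) added, 30 min dark.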
WRN inhibitor: inhibitors of human WRN helicase; Q14191; WRN helicase unwinding, fluorescent forked duplex, kinetic; Potency, µM (doses to about 114 µM), for the others: top-dose activity change, negative = inhibition, usual class: inhibitors; 360,000 compounds, 0.46% hits; note: % is set by controls: 0 for no effect and ±100 for the full control effect; nearly all actives have a fitted effect of over 55% in size
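WRN at 20 nM final was preincubated with compound for 15 min at room temperature; reaction started with 100 nM forked duplex oligonucleotide carrying fluorophore and quencher plus 2 mM ATP (final). Unwinding followed kinetically by red fluorescence (ex 525/em 598 nm).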
POLB inh: inhibitors of human DNA polymerase beta; P06746; Potency, µM (top dose mostly 114 µM), for the others: top-dose activity change, negative = inhibition, hits mostly inhibitors; AID 485314; Pol beta primer extension/strand displacement, fluorescence kinetic; 340,000 compounds, 1.3% hits; note: % is set by controls: 0 for no effect and ±100 for the full control effect
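Curves were derived by four-parameter Hill fits of normalized qHTS data. The kinetic fluorescent primer-extension read was taken at 0 and 10 min after 50 nM substrate, following a 15 min room-temperature preincubation of 10 nM enzyme with compounds.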
Pol eta inh-1: DNA polymerase eta (human) inhibition; Q9Y253; 390,000 compounds, 1.2% hits; recombinant Pol eta, fluorescent DNA replication assay; Potency, µM (highest dose often 114 µM), inactives show at the top dose activity change, negative = inhibition, usual class: inhibitors; note: % is set by controls: 0 for no effect and ±100 for the full control effect
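Fluorescent replication assay: 50 nM final substrate added after a 15 min room-temperature compound preincubation with 10 nM enzyme. Signal taken at 0 min and again at 10 min.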
Pol iota inh: inhibitors of human DNA polymerase iota | Q9UNA4 | Pol iota fluorescent replication assay, 10 min | Potency, µM (doses to about 115 µM), inactives show at the top dose activity, negative = inhibition, most hits filed as inhibitors | 390,000 compounds, 1% hits | AID 588590
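Fluorescent replication assay read twice, at 0 min and 10 min after adding 50 nM (final) substrate. Enzyme (10 nM) and compounds were first incubated 15 min at room temperature; enzyme-free buffer wells were negative controls.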
Pol kappa inh-1: inhibitors of human DNA polymerase kappa; purified Pol kappa, fluorescent DNA synthesis assay, 10 min; Potency, µM (titrated, usually from 107 µM), for inactives: at the top dose activity, negative = inhibition, most hits filed as inhibitors; 400,000 compounds, 0.53% hits; note: % is set by controls: 0 for no effect and ±100 for the full control effect
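Readout: fluorescence, taken kinetically at 0 and 10 min. Conditions: 10 nM Pol kappa, 15 min RT compound preincubation, 50 nM substrate final. Controls: enzyme-free buffer wells.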
TbPGK inh: validation of Trypanosoma brucei phosphoglycerate kinase inhibitors; shares compounds with Pol kappa inh-1; TbPGK coupled GAPDH assay, Kinase-Glo luminescence; Potency, µM (doses to about 57.5 µM), without a hit: top-dose activity change, negative = inhibition, hits mostly inhibitors; 500 compounds, 79% hits; AID 686980; note: % is set by controls: 0 for no effect and ±100 for the full control effect; nearly all actives have a fitted effect of over 65% in size
POLI cherry-pick: Human Pol iota inhibitor confirmatory assay; shares compounds with Pol kappa inh-1; Pol iota primer extension, TAMRA/BHQ fluorescence; Potency, µM, usual class: inhibitors; 1,500 compounds, 77% hits; AID 720496
Pol kappa inh-2: Pol kappa (human) inhibition, cherry-pick confirmation; shares compounds with Pol eta inh-1; purified Pol-kappa, fluorescent strand-displacement substrate; Potency, µM, hits mostly inhibitors; 920 compounds, 76% hits
Pol eta inh-2: Pol eta (human) inhibition, cherry-pick confirmation. AID 720502. Potency, µM, usual class: inhibitors. 2,600 compounds, 64% hits. Pol eta primer extension, TAMRA/BHQ fluorescence, 10 min. shares compounds with Pol eta inh-1
* = called active by the depositor; ? = inconclusive; · = no result given; [ ] = dose if it differs, or a comment. Calls come from the whole dose curve; as a rule, active = well fitted curve in the direction sought with a large enough effect; inconclusive = small, poorly fitted or top-dose-only effect, or another doubt; inactive = no such curve, though single readings can be large; an effect the other way counts as inactive or inconclusive. Potency is the fitted concentration of half-maximal effect.

SMILES	L3MBTL1 inh	WRN inhibitor	POLB inh	Pol eta inh-1	Pol iota inh	Pol kappa inh-1	POLI cherry-pick	Pol kappa inh-2	Pol eta inh-2	others
Cc1c(OCC(=O)NCC(O)c2ccccc2)ccc2c3c(c(=O)oc12)CCC3 (stereo not given)	·	-3%	9%	5%	36%	1%	·	·	·
CC(/C=N/NC(=O)Cc1cccs1)=C\c1ccco1	-5%	-13%	26%	?	-7%	-13%	·	·	·
N#Cc1ccccc1OCC(=O)NC(=O)NCc1ccco1	·	-11%[11.6 µM]	-29%	40µM*	?	-39%	·	·	?
Cc1cccc(C(=O)Nc2nc3c(s2)CCCC3)c1	·	·	-21%	-14%	23%	-5%	·	·	·
O=C(O)C(c1ccccc1)N1C(=O)/C(=C\c2ccc(O)c(O)c2)SC1=S (stereo not given)	·	32µM*	4µM*	3.2µM*	?	7.1µM*	15*	2.7*	4.8*
Cc1cc(=O)n(CC(=O)NC(C)c2ccccc2)c2c1c(C)nn2C (stereo not given)	·	·	32µM*	40µM*	-23%	?	67*	·	85*
CC1CC(C)CN(S(=O)(=O)c2ccc(NC(=O)CN3C(=O)NC(C)(c4ccccc4)C3=O)cc2)C1 (stereo not given)	·	-8%	?	-19%	11%	-19%	·	·	·
N#CCC(=O)Nc1ccc(C(=O)OCC(=O)N2CCN(C(=O)c3ccco3)CC2)cc1	?	?	·	?	45µM*	45µM*	?	·	?
COc1ccc2[nH]c3c(=O)n(Cc4ccc(C(=O)NCC5CCCO5)cc4)c(=S)[nH]c3c2c1 (stereo not given)	-2%	?	89µM*	18µM*	?	-32%	?	·	76*
CN(Cc1ccccc1)C(=O)NC1CCCCC1	-5%	13%	47%	-21%	17%	0%	·	·	·
CCCCC1C(=O)CC[C@H]2[C@@H]1CC(=O)[C@@H]2C/C=C\CCCC(=O)O (stereo not given in full)	1%	?	26%	?	?	-26%	·	·	?
O=C(CCc1n[nH]c(=O)[nH]c1=O)N/N=C/c1ccco1	-6%	-3%[11.6 µM]	10µM*	?	25µM*	?	?	·	76*	TbPGK inh=21µM*
CCN(C(=O)COC(=O)CNC(=O)c1ccc2ccccc2c1)c1c(N)n(Cc2ccccc2)c(=O)[nH]c1=O	·	?	·	-13%	8%	-8%	·	·	·
O=C(/C=C/c1ccc(Br)cc1)NC(=S)Nc1ccc(S(=O)(=O)Nc2nccs2)cc1	-1%	-27%[11.6 µM]	?	?	16%	-5%	15*	·	17*
COc1ccc(/C=N/Nc2nnc(C)n2N)cc1OC(C)=O	·	-5%[11.6 µM]	-23%	-1%	?	-12%	·	·	·
Cc1ccc(S(=O)(=O)Nc2cc(=O)[nH]c(SCC(=O)Nc3ccccc3Cl)n2)cc1	1%	-4%	?	-21%	-14%	5%	·	·	·
CC(=O)Nc1cccc(-c2nc3ccccc3s2)c1	7%	1%	21%	-19%	38%	1%	·	·	·
CN(C)c1ccc(N2C(=O)CSC2=S)cc1	?	?	-9%	-12%	?	-43%	·	·	?
O=C(O)C1=C(C(=O)O)C2C=CC1C2	·	-2%[11.6 µM]	·	20µM*	?	?	·	24*	?	TbPGK inh=10µM*
COc1cc(/C=C2\SC(=O)N(CC(=O)Nc3ccc(C)cc3)C2=O)cc(Cl)c1OCC(=O)O	?	50µM*	50µM*	?	20µM*	?	4.2*	·	?	TbPGK inh=5.8µM*
COc1ccc(-n2c(SCC(=O)Nc3nccs3)nnc2-c2ccc(Cl)cc2)cc1	·	-7%	·	?	13%	0%	?	·	·
Cc1ccc(-n2c(C)cc(/C=C3\SC(=O)NC3=O)c2C)cc1	·	-2%	?	-9%	?	3%	·	·	·
Cc1ccc(S(=O)(=O)c2c(O)cc(C)c(NS(=O)(=O)c3ccc(Cl)cc3)c2C)cc1	·	·	?	-11%	-17%	-9%	·	·	·
N#C/C(=C/c1ccc(N2CCCC2)c([N+](=O)[O-])c1)c1nc2ccccc2[nH]1	-7%	-8%	53%	?	21%	-1%	·	·	·
CCN(CC)CCOc1ccc2c(c1)C(=NO)c1cc(OCCN(CC)CC)ccc1-2	-3%	35µM*	40µM*	?	20µM*	?	75*	·	·
SMILES	L3MBTL1 inh	WRN inhibitor	POLB inh	Pol eta inh-1	Pol iota inh	Pol kappa inh-1	POLI cherry-pick	Pol kappa inh-2	Pol eta inh-2	others
O=C(O)Cc1c[nH]c2cccc(O)c12	5.6µM*	?	18µM*	8.9µM*	?	22µM*	19*	·	7.6*
N#Cc1ccc(OCC(=O)Nc2cccc(S(=O)(=O)NC3=NCCCCC3)c2)cc1	-21%	-27%	·	?	79µM*	-35%	67*	·	?
CCc1nnc(NS(=O)(=O)c2ccc(N/C=C\C(=O)c3ccc4ccccc4c3)cc2)s1	1%	50µM*	?	50µM*	?	-27%	?	·	76*
Cc1cc2[nH]c3c(c[n+](C)c4ccccc34)c2cc1C	10%	24%[11.6 µM]	1.3µM*	?	4.5µM*	25µM*	15*	·	·
O=C(Nc1c(Cl)cccc1Cl)C1CCN(C(=O)c2cccs2)CC1	·	-28%	93%	-13%	-10%	5%	·	·	·
CC1CCCCN1CCCNc1ccc(C(CC(N)=O)NC(=O)Cc2cccc3ccccc23)cc1[N+](=O)[O-] (stereo not given)	7%	-5%	-16%	-9%	15%	-7%	·	·	·
COc1cccc(-c2nc(-c3ccc(NC(=O)c4ccncc4)cc3)no2)c1	·	-10%[57.1 µM]	14µM*	35µM*	?	-27%	11*	·	11*
Cc1ccc(S(=O)(=O)N2[C@@H](c3ccc(Cl)cc3)C(C(=O)O)=CC[C@H]2c2ccc(C(C)C)cc2)cc1	-7%	-1%	·	?	-6%	-38%	60*	42*	85*
